Laboratory results reported in PubChem BioAssay (NCATS).
Records with an inconclusive call do not appear. Calls of active or inactive are those of the source. The call rests on the fitted dose curve; in most records, active means well fitted inhibition curve with a large enough effect; inconclusive means small, poorly fitted or top-dose-only effect; inactive means flat fitted curve, though single readings scatter.

Biological target: Glutathione peroxidase 1 (Homo sapiens) (UniProt P07203)
Assay: Primary qHTS Assay for Inhibitors of Recombinant Selenoprotein Glutathione Peroxidase 1 (GPX1) (AID 1845191)
Details: recombinant GPX1, GR-coupled NADPH fluorescence, 15 min; series mostly up to 48.8 µM; activity, negative = inhibition: at the top concentration
Summary of the method: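 GR-coupled readout: NADPH consumption tracked by fluorescence, ex 340/em 450 nm, at t=0 and after 15 min at RT. Final mix 10 nM GPX1, 1 mM GSH, 0.5 mM CHP, 0.5 mM NADPH, 100 nM GR, 0.01% BSA, following 30 min enzyme–compound preincubation.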
Further: nearly all actives have a fitted effect of over 65% in size.
On the % scale 0 is the no-effect control and ±100 the full control effect.

Chain of Glutathione peroxidase 1 (Homo sapiens) (P07203 whole entry, looked up): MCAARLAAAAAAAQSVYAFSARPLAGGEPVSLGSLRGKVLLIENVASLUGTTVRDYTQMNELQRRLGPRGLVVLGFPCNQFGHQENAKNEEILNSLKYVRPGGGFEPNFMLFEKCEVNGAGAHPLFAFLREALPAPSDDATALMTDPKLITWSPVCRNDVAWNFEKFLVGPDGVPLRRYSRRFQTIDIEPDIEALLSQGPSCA

Row | SMILES | activity, negative = inhibition | outcome | Potency
1 | CC1=C(C(=O)O)/C(=C\CO[C@@H]2O[C@H](CO)[C@@H](O)[C@H](O)[C@H]2O)C(OC(=O)/C=C\c2ccc(O)cc2)C1 (some centres undefined) | -17.2% [at 27.7 µM] (inactive) | – | –
2 | C=C(C)C1CCC2(C(=O)O)CCC3(C(=O)O)C(CCC4C5(C)CCC(O)C(C)(C(=O)O)C5CCC43C)C12 (centres undefined) | – | inactive [at 27.7 µM] | –
3 | COc1c2c(c(CO)c3c1C(=O)OC3)OC1(C)CCC3(O)C(C)(C)OC(=O)CCC3(C)C1C2 (centres undefined) | -14.3% [at 27.7 µM] (inactive) | – | –
4 | OCCc1ccc(O[C@@H]2O[C@H](CO)[C@@H](O)[C@H](O)[C@H]2O)cc1 | -6.92% (inactive) | – | –
5 | C[C@@H]1CCC2C(C)(C)[C@H](O)CC[C@]2(C)[C@@]12Cc1c(O)cc3c(c1O2)CN([C@@H](CCC(=O)O)C(=O)O)C3=O (some centres undefined) | -11.1% [at 27.7 µM] (inactive) | – | –
6 | CC(=O)O[C@@H]1[C@H](O[C@@H]2O[C@@H](CO)[C@H](O)[C@H]2O)[C@@H](O[C@@H]2O[C@@H](C)[C@H](O[C@@H]3OC[C@@H](O)[C@H](O)[C@H]3O)[C@@H](O)[C@H]2O)[C@H](OC(=O)[C@]23CCC(C)(C)C[C@H]2C2=CCC4[C@@]5(C)CC[C@H](O[C@@H]6O[C@H](C(=O)O)[C@@H](O)[C@H](O)[C@H]6O[C@@H]6O[C@H](CO)[C@H](O)[C@H](O)[C@H]6O)[C@@](C)(C=O)C5CC[C@@]4(C)[C@]2(C)CC3)O[C@@H]1C (some centres undefined) | -3.42% [at 9.52 µM] (inactive) | – | –
7 | C[C@@H]([C@@H](O)c1ccc(O)cc1)N1CCC(O)(c2ccccc2)CC1 | – | inactive | –
8 | CC1(C)CC2C(O)c3cocc3CC(C)(O)C2C1 (centres undefined) | – | inactive | –
9 | Cn1c(=O)n(-c2ccc(C(C)(C)C#N)cc2)c2c3cc(C#Cc4cccnc4)ccc3ncc21 | -12.5% [at 27.7 µM] (inactive) | – | –
10 | CN1CCN(C2CCC(n3cc(-c4ccc(Oc5ccccc5)cc4)c4c(N)ncnc43)CC2)CC1 (centres undefined) | – | – | inactive

Biological target: Phospholipid hydroperoxide glutathione peroxidase GPX4 (Homo sapiens) (UniProt P36969)
Assay: Primary qHTS Assay for Inhibitors of Recombinant Selenoprotein Glutathione Peroxidase 4 (GPX4) (AID 1845192)
Details: recombinant GPX4, GR-coupled NADPH fluorescence, 15 min; series mostly up to 50 µM; activity change, negative = inhibition: at the top concentration
Summary of the method: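 Steps: GPX4 plus compound, 30 min RT; add GR/GSH/NADPH master mix; start with cumene hydroperoxide; read 340/450 nm fluorescence at 0 and 15 min. Finals were 200 nM GPX4, 1 mM GSH, 0.5 mM CHP, 0.5 mM NADPH, 100 nM GR.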

Chain of Phospholipid hydroperoxide glutathione peroxidase GPX4 (Homo sapiens) (P36969 whole entry, looked up): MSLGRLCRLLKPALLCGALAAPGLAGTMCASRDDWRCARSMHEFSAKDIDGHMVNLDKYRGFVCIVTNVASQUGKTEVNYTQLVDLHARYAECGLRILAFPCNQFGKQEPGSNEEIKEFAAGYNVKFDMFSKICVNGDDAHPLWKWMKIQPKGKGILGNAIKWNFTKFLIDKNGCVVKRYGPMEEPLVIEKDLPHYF

Row | SMILES | activity change, negative = inhibition | outcome | Potency
11 | COc1ccccc1Oc1ccc(N(Cc2cccnc2)S(=O)(=O)CC(F)(F)F)cc1 | 1.18% (inactive) | – | –
12 | C=CC(C)(O)CC/C=C(\C)C(=O)OC1C(O)C(CO)OC(OC(=O)C23CCC(C)(C)CC2C2=CCC4C5(C)CCC(OC6OC(COC7OCC(OC(C)=O)C(O)C7OC7OC(COC(C)=O)C(O)C(O)C7O)C(O)C(O)C6O)C(C)(C)C5CCC4(C)C2(C)C(O)C3O)C1OC1OCC(OC2OCC(O)C(OC3OCC(O)C(O)C3O)C2O)C(O)C1O (centres undefined) | – | inactive [at 9.73 µM] | –
13 | O=C(CO)[C@@H](O)[C@H](O[C@@H]1O[C@H](CO)[C@H](O)[C@H](O)[C@H]1O)[C@H](O)CO | – | inactive | –
14 | C/C1=C\CCC(C)CCO[C@@H]2O[C@H](CO[C@@H]3OC[C@H](O)[C@H](O)[C@H]3OC1=O)[C@@H](O)[C@H](O)[C@H]2O (some centres undefined) | -7.89% [at 27.8 µM] (inactive) | – | –
15 | Cc1csc(NC(=O)c2ccc(COc3cccc(Cl)c3)o2)n1 | -7.66% (inactive) | – | –
16 | COC(=O)C[C@H]1C(C)(C)[C@H](OC(C)=O)C2CC3=C4CC(=O)O[C@@H](c5ccoc5)[C@]4(C)CCC3[C@@]1(C)C2=O (some centres undefined) | -14.1% [at 27.8 µM] (inactive) | – | –
17 | CC(=O)O[C@]1(C(C)=O)CC[C@H]2[C@@H]3C[C@H](C)C4=CC(=O)C=C[C@]4(C)[C@@]3(F)[C@@H](O)C[C@@]21C | – | inactive | –
18 | CCCC1(c2ccccc2)NC(=O)N(CC(=O)N(C)Cc2c(F)cccc2Cl)C1=O (centres undefined) | 0.435% (inactive) | – | –
19 | C=CC(C)(O)CC[C@H]1C(=C)CCC2[C@](C)(C(=O)O)CCC[C@@]21C (some centres undefined) | – | inactive [at 27.8 µM] | –
20 | C=CC(C)(O)C(O)CC1C(C)(O)C(O)C(O)C2C(C)(C)CCCC21C (centres undefined) | -13.7% [at 27.8 µM] (inactive) | – | –
21 | C[C@@H]1C[C@@H](O)[C@@]23CO[C@@H](O)[C@@H]2CCC[C@@H]3[C@@]12C[C@@H](c1ccoc1)OC2=O | 0.306% [at 27.8 µM] (inactive) | – | –
22 | OC[C@H]1O[C@@H](OC(CCCCc2ccc(O)cc2)CCc2ccc(O)cc2)[C@H](O)[C@@H](O)[C@@H]1O (some centres undefined) | 3.99% [at 27.8 µM] (inactive) | – | –
23 | Cc1cc(Nc2ncc3cc(-c4c(Cl)cccc4Cl)c(=O)n(C)c3n2)ccc1F | – | inactive | –
24 | CC1(C(=O)O)CCCC2(C)C3=CCC4CC3(CCC12)CC4CO (centres undefined) | 2.57% [at 27.8 µM] (inactive) | – | –
25 | C[C@H](O)[C@H](O)/C=C/c1cccc(O)c1CO | – | inactive | –
26 | CC1(C)C2CC=C(COC3OC(COC4OCC(O)(CO)C4O)C(O)C(O)C3O)C1C2 (centres undefined) | -4.37% [at 27.8 µM] (inactive) | – | –
27 | C=CC(C)(C)C12C=C(OC)C(=O)N3C(C(C)C)C(=O)NC31N(OC)c1ccccc12 (centres undefined) | -10.6% [at 27.8 µM] (inactive) | – | –
28 | [N-]=[N+]=N[C@]1(CO)O[C@@H](n2ccc(=O)[nH]c2=O)[C@@H](O)[C@@H]1O | -1.87% (inactive) | – | –
29 | COC(=O)C[C@H]1C(C)(C)[C@H](OC(=O)C(C)C)[C@@]2(O)C(=O)[C@]1(C)C1CC[C@]3(C)C(CC(=O)O[C@H]3c3ccoc3)[C@]13O[C@@H]32 (some centres undefined) | -3.55% [at 15.3 µM] (inactive) | – | –
30 | CC(C)[C@H]1CC[C@@]2(O)COC(=O)[C@H]2[C@@H]1/C=C(\CO)C(=O)O | – | inactive | –

Row | SMILES | activity change, negative = inhibition | outcome | Potency
31 | CS(=O)(=O)N(CC(=O)NCC1CC1)c1cc(C(F)(F)F)ccc1Cl | -0.804% (inactive) | – | –
32 | CC(=O)O[C@@H]1[C@@H](OC(=O)/C=C/c2ccccc2)[C@@H](OC(C)=O)[C@H](O[C@H]2[C@@H]3C=CO[C@@H](O[C@@H]4O[C@H](CO)[C@@H](O)[C@H](O)[C@H]4O)[C@@H]3[C@@]3(CO)O[C@@H]23)O[C@H]1C | -4.52% [at 15.3 µM] (inactive) | – | –
33 | CC1(C)[C@@H](O)CC[C@]2(C)[C@H]3CC=C4[C@@H]5C[C@](C)(C(=O)O)CC[C@]5(C)CC[C@@]4(C)[C@]3(C)CC[C@@H]12 | -20.3% (inactive) | – | –
34 | NCc1ccc(Nc2ncc(F)c(Nc3ccccc3)n2)cc1 | -2.23% (inactive) | – | –
35 | CC(=O)O[C@@H]1[C@@H](O)[C@H](C)O[C@@H](O[C@H]2[C@@H]3C=CO[C@@H](O[C@@H]4O[C@H](CO)[C@@H](O)[C@H](O)[C@H]4O)[C@@H]3[C@@]3(CO)O[C@@H]23)[C@@H]1OC(=O)/C=C/c1ccccc1 | – | inactive [at 15.3 µM] | –
36 | COc1c(C)c(OCC(O)C(C)(C)O)cc2c1COC2=O (centres undefined) | 3.42% (inactive) | – | –
37 | C[C@@H]1O[C@@H](O[C@H]2[C@H](O[C@H]3[C@H](O[C@H]4CC[C@@]5(C)C(CC[C@]6(C)C5CC=C5[C@@H]7CC(C)(C)C[C@@H](O)[C@]7(C)CC[C@]56C)[C@@]4(C)CO)O[C@H](C(=O)O)[C@@H](O)[C@@H]3O)OC[C@H](O)[C@@H]2O)[C@H](O)[C@H](O)[C@H]1O (some centres undefined) | -19.7% [at 15.3 µM] (inactive) | – | –
38 | CCOc1ccc(S(=O)(=O)n2c(C)nc3ccccc32)cc1 | – | inactive [at 27.8 µM] | –
39 | Cc1ccc(NC(=O)C(=O)NC2CC(C)(C)NC(C)(C)C2)cc1 | -1.66% (inactive) | – | –
40 | CC1=C(C(=O)O)/C(=C\CO[C@@H]2O[C@H](CO)[C@@H](O)[C@H](O)[C@H]2O)C(OC(=O)/C=C\c2ccc(O)cc2)C1 (some centres undefined) | -13.1% [at 27.8 µM] (inactive) | – | –
41 | C=C(C)C1CCC2(C(=O)O)CCC3(C(=O)O)C(CCC4C5(C)CCC(O)C(C)(C(=O)O)C5CCC43C)C12 (centres undefined) | – | inactive [at 27.8 µM] | –
42 | COc1c2c(c(CO)c3c1C(=O)OC3)OC1(C)CCC3(O)C(C)(C)OC(=O)CCC3(C)C1C2 (centres undefined) | -13.9% [at 27.8 µM] (inactive) | – | –
43 | OCCc1ccc(O[C@@H]2O[C@H](CO)[C@@H](O)[C@H](O)[C@H]2O)cc1 | -3.49% (inactive) | – | –
44 | C[C@@H]1CCC2C(C)(C)[C@H](O)CC[C@]2(C)[C@@]12Cc1c(O)cc3c(c1O2)CN([C@@H](CCC(=O)O)C(=O)O)C3=O (some centres undefined) | -5.5% [at 27.8 µM] (inactive) | – | –
45 | CC(=O)O[C@@H]1[C@H](O[C@@H]2O[C@@H](CO)[C@H](O)[C@H]2O)[C@@H](O[C@@H]2O[C@@H](C)[C@H](O[C@@H]3OC[C@@H](O)[C@H](O)[C@H]3O)[C@@H](O)[C@H]2O)[C@H](OC(=O)[C@]23CCC(C)(C)C[C@H]2C2=CCC4[C@@]5(C)CC[C@H](O[C@@H]6O[C@H](C(=O)O)[C@@H](O)[C@H](O)[C@H]6O[C@@H]6O[C@H](CO)[C@H](O)[C@H](O)[C@H]6O)[C@@](C)(C=O)C5CC[C@@]4(C)[C@]2(C)CC3)O[C@@H]1C (some centres undefined) | 2.32% [at 9.73 µM] (inactive) | – | –
46 | C[C@@H]([C@@H](O)c1ccc(O)cc1)N1CCC(O)(c2ccccc2)CC1 | 7.85% (inactive) | – | –
47 | CC1(C)CC2C(O)c3cocc3CC(C)(O)C2C1 (centres undefined) | -7.46% (inactive) | – | –
48 | Cn1c(=O)n(-c2ccc(C(C)(C)C#N)cc2)c2c3cc(C#Cc4cccnc4)ccc3ncc21 | 3.59% [at 27.8 µM] (inactive) | – | –
49 | CN1CCN(C2CCC(n3cc(-c4ccc(Oc5ccccc5)cc4)c4c(N)ncnc43)CC2)CC1 (centres undefined) | – | – | inactive
